An excerpt weighted towards active compounds, which were near 1.4% of everything screened.
GALR2 agonist: GALR2 (human) receptor agonism; O43603; GALR2-expressing cells, agonist activation read-out; activation, % (concentration not given with the values); 0.48% of 140,000 active; AID 803; in the data active means activation above about 5%, passing the limit was not always enough;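 further: 0% = vehicle buffer wells and 100% = reference agonist at full effect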
MT1-MMP txn act: activates MT1-MMP transcription; HT1080 MT1-MMP promoter luciferase reporter, luminescence, overnight; stronger effect = higher value; activation factor at 10 µM; 0.16% of 86,000 active; AID 750;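 active means activation factor of at least 2 for MT1-MMP transcription at 10 µM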
Smad3 inh: blocks human Smad3 binding to FoxH1 peptide; inhibition, % at 25 µM; AID 630; 0.29% of 88,000 active; P84022; TR-FRET Smad3/Dy647-FoxH1 peptide binding, europium anti-His;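 active means compounds that reduce the energy-transfer binding signal between the protein and its labelled peptide by more than half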;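 further: 0% = Smad3 plus labelled peptide maximal FRET and 100% = peptide-only background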
Target sequence (P84022 whole entry, looked up): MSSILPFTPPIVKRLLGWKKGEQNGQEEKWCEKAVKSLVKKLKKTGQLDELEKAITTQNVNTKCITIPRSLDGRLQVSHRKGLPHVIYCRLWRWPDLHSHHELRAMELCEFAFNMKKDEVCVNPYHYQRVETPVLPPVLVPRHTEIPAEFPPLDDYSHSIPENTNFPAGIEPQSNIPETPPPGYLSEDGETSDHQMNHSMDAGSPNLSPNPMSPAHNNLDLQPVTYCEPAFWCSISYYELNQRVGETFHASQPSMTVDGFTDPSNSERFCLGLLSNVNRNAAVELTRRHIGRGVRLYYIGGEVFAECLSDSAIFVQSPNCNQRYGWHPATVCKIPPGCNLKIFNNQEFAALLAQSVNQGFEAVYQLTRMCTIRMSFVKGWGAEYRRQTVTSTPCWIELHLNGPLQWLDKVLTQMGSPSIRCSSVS
S1P2 ag: activates the human S1P2 receptor | AID 729 | S1P2-expressing cell line, agonist reporter read-out | activation, % at 4.5 µM | 0.46% of 97,000 active; in the data active means activation above about 16%;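 further: 0% = vehicle low control and 100% = maximal reference agonist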
GALR2 blocker: GALR2 (human) receptor antagonism; AID 828; inhibition, % at 4 µM; 0.39% of 140,000 active; O43603; GALR2-expressing cells, antagonist mode; in the data active means inhibition above about 27%;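 further: cells stimulated with galanin 1-16 at roughly its EC80; 0% = agonist challenge control and 100% = basal control without agonist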
S1P2 antag: S1P2 (human) receptor antagonism; inhibition, % at 5 µM; cell-based S1P2 antagonist assay, inhibition at 5 uM; O95136; 0.21% of 97,000 active; in the data active means inhibition above about 45%;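 further: CRE beta-lactamase reporter cells expressing human S1P2 stimulated with S1P; 0% = agonist at EC80 alone and 100% = agonist plus reference antagonist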
GALR2 ag confirm: confirmation of human galanin receptor 2 (GALR2) agonists; shares compounds with GALR2 agonist; GALR2-expressing cells, agonist activation; activation, % at 5.6 µM; 10% of 460 active; in the data active means activation above about 8.4%;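 further: 0% = buffer-only vehicle wells and 100% = full reference agonist response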
BLA activ ctr: beta-lactamase activation, GALR2 counterscreen; shares compounds with GALR2 agonist; CHO NFAT-bla reporter, beta-lactamase FRET activation; activation, % at 5.6 µM; 10% of 460 active; AID 865;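 active means activation above the screen-wide mean activation plus 3 SD, cut at about 8% in these data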;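 further: 0% = DMSO with PBS wells and 100% = thapsigargin positive control wells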
An asterisk follows results filed as active; x = no result shown.

SMILES | GALR2 agonist | MT1-MMP txn act | Smad3 inh | S1P2 ag | GALR2 blocker | S1P2 antag | GALR2 ag confirm | BLA activ ctr
O=C(CSc1nc2ccccc2s1)CSc1nc2ccccc2s1 | -1 | 1.1 | 14 | -3 | -13 | -18 | x | x
CN1/C(=C\C(=O)C(F)F)C(C)(C)c2ccccc21 | 0 | 1 | 31 | -2 | 4 | 15 | x | x
O=C(Cn1c2ccccc2c(=O)c2ccccc21)Nc1cccc(F)c1 | 12* | x | x | x | 0 | x | 9.1* | 14*
CCOC(=O)Nc1ccc2c(c1)N(C(=O)CCN1CCOCC1)c1ccccc1S2 | 3 | 1 | x | -4 | -4 | -36 | x | x
CCN(CC)c1ccc2c(Cl)cc(=O)oc2c1 | 9 | x | x | 9 | 22 | 47* | 2 | 7
COc1cccc2[nH]c3c(N4CCN(Cc5ccc6c(c5)OCO6)CC4)ncnc3c12 | 1 | 1.1 | 8 | -3 | 5 | 20 | x | x
O=S(=O)(Nc1cccnc1)c1ccc(Cl)cc1 | 80* | 1.1 | -5 | -3 | 0 | 12 | 0 | -1
CC(C)NC(=S)NNC(=O)C12CC3CC(CC(C3)C1)C2 | 12* | 1.1 | 8 | -4 | 3 | -7 | -1 | -2
COc1ccc(OC)c2sc(NC(=O)c3ccc(Br)s3)nc12 | 13* | 1.1 | -31 | x | 15 | x | -1 | -2
CCOC(=O)c1cnc(N(C)C)nc1SC(=N)N | x | x | 16 | x | x | x | x | x
COc1ccc(C2CC3(CC(C)(C)NC(SC)=N3)Oc3cc(O)cc(C)c32)cc1 (centres undefined) | 19* | x | x | x | -34 | x | 25* | 84*
O=C(Nc1ccc(Br)cc1)c1ccc(N2C(=O)C3CC=C(Cl)CC3C2=O)cc1 (centres undefined) | 12* | 1.1 | -11 | -1 | 9 | 21 | 0 | -4
O=C(Cc1sc(-c2ccccc2Cl)nc1-c1ccccc1)Nc1ccccc1 | 26* | 1.2 | -72 | -6 | -8 | 6 | 3 | 5
N#C/C(=C\c1c(N2CCCCCC2)nc2ccccn2c1=O)C(=O)NC1CCS(=O)(=O)C1 (centres undefined) | 8.9* | x | x | x | -20 | x | 0 | 0
CCOC(=O)c1[nH]c2ccc(Cl)cc2c1NC(=O)/C=C/c1ccc2c(c1)OCO2 | 14* | x | x | x | -5 | x | 8.5* | 2
COC(=O)c1c2c(nc3ccccc13)CCC2 | -2 | 1.2 | 14 | -3 | 4 | -6 | x | x
C[C@@]12CC[C@@H]3[C@H](CCC4=CC(=O)CC[C@]43C)[C@H]1CC[C@H]2C(=O)Cn1cnc2c(=S)nc[nH]c21 | x | x | 12 | x | x | x | x | x
C[C@@]12CCC(=O)C=C1CC[C@H]1[C@H]2[C@@H](O)C[C@]2(C)[C@@H]1CC[C@@]2(O)C(=O)CO | x | x | -4 | x | x | x | x | x
CCOc1cc(/C=C2/C(=O)N(c3ccccc3)N=C2C)ccc1OC(=O)c1ccco1 | 136* | x | x | -3 | 7 | -10 | -1 | -3
C1CCC(c2nn3c(-c4n[nH]c5c4CCC5)nnc3s2)CC1 | 1 | 0.9 | 12 | -4 | -9 | -6 | x | x
N#CC1=C(N)Nc2ncnn2C1c1ccccc1 (centres undefined) | 0 | x | x | x | -1 | x | x | x
CCCCNC(=O)c1ccc(Cn2c(=S)[nH]c3c([nH]c4ccc(OC)cc43)c2=O)cc1 | 10* | x | x | x | 5 | x | 3 | 0
CCOC(=O)CC(=O)CSc1nc2c(c(-c3cccs3)c1C#N)CCC2 | 0 | x | x | x | -9 | x | x | x
O=C1CC(c2ccccc2)Cc2nc(N3CCc4ccccc4C3)ncc21 (centres undefined) | -1 | 1 | 1 | -5 | -5 | 1 | x | x
CC(C)(C)c1ccc(OCC(=O)O)c(Cl)c1 | x | x | 5 | x | x | x | x | x
SMILES | GALR2 agonist | MT1-MMP txn act | Smad3 inh | S1P2 ag | GALR2 blocker | S1P2 antag | GALR2 ag confirm | BLA activ ctr
Cc1ccc(NC(=O)CCC(=O)NNC(=O)c2ccco2)cc1C | 18* | x | x | -11 | 7 | 7 | -1 | -1
Cc1cc(C(=O)CN2C(=O)c3cccc(N)c3C2=O)c(C)n1Cc1cccs1 | 8 | x | x | 9 | 21 | 0 | 1 | 2
CCN(CC)c1ccc2cc(-c3nc4ccccc4n3C)c(=O)oc2c1 | 10 | 0.7 | -16 | 3 | 43* | 69* | 4 | 4
COc1cccc2c1[C@H](CO)N1[C@H](C#N)[C@H]3C[C@@H](C(=O)O)[C@@H]([C@@H]1C2)N3C | x | x | 14 | x | x | x | x | x
CCn1c(=O)cc(SCC(=O)NCC2CCCO2)c2ccccc21 (centres undefined) | -2 | 1.1 | 30 | -1 | -4 | -30 | x | x
Cc1cccc(CC(Cc2nc3ccccc3[nH]2)c2nc3ccccc3[nH]2)c1 (centres undefined) | 9 | x | x | -7 | -11 | -3 | 15* | 29*
CCOC(=O)C(NC(=O)c1ccccc1)=C(C)C | 11 | 1.1 | -6 | -2 | -2 | -9 | -1 | -3
OC1C[C@H]2CC[C@@H](C1)N2CCCN1c2ccccc2Sc2ccc(Cl)cc21 (some centres undefined) | x | x | -9 | x | x | x | x | x

Source: PubChem BioAssay (several laboratories)
